From the supplement of paper PMC13380429 come the findings set out here.

Structures are written as SMILES.

In assay [1] the test system is Vero E6 infected with SARS-CoV-2. The assay can be described thus: morphology score (similarity to uninfected cells); higher = more like uninfected cells. To be noted: 24 h.
Assay [2] has the same test system. Nature of the assay: SARS-CoV-2 infection rate relative to infected DMSO; higher = more infection, active = 60 or less. To be noted: 24 h.

`NCc1cc(O)no1` [muscimol] (10 µM): the morphology score in assay [1] was -0.00274. Moreover, the SARS-CoV-2 infection rate in assay [2] was 111% (inactive).
`C[C@]12CCC(=O)C[C@@H]1CC[C@@H]1[C@@H]2CC[C@]2(C)[C@@H](O)CC[C@@H]12` [Dihydrotestosterone] (10 µM): in assay [1], the morphology score was -0.034. The SARS-CoV-2 infection rate in assay [2] is 110% (inactive).
With `O=c1[nH]cnc2nc[nH]c12` [hypoxanthine] (10 µM), the morphology score in assay [1] came out at 0.0617. The SARS-CoV-2 infection rate in assay [2] was 108% (inactive).
The corresponding values for `CN(CC[C@@H](Oc1ccc(-c2ccccc2)cc1)c1ccc(F)cc1)CC(=O)O` (10 µM) are 0.036 and 108% (inactive).
`Clc1cccc(/C=N/N=C/c2cccc(Cl)c2)c1` [3,3'-dichlorobenzaldazine] (10 µM) returned a morphology score in assay [1] of 0.288. Besides, the SARS-CoV-2 infection rate in assay [2] is 99% (inactive).
`O=C(Nc1cc(-c2ccccc2)nn1-c1ccccc1F)c1ccc([N+](=O)[O-])cc1` (10 µM): the morphology score in assay [1] turned out to be 0.233. Besides, in assay [2], the SARS-CoV-2 infection rate is 93.5% (inactive).
`Oc1noc2c1CCNC2` [gaboxadol] (10 µM): in assay [1], the morphology score is 0.0535. For the same compound, in assay [2], the SARS-CoV-2 infection rate is 106% (inactive).
Take `COC[C@H](C)Oc1cc(O[C@@H](C)Cc2ccccc2)cc(C(=O)Nc2ccc(C(=O)O)cn2)c1` (10 µM): in assay [1], the morphology score was -0.163. Moreover, in assay [2], the SARS-CoV-2 infection rate is 100% (inactive).
Take `CC(C)(C)NC(=O)[C@@H](c1cccnc1)N(C(=O)c1ccco1)c1ccc(C(C)(C)C)cc1` (10 µM): the morphology score in assay [1] is 0.333. Moreover, the SARS-CoV-2 infection rate in assay [2] is 83% (inactive).
The compound `C=CC(=O)c1ccc2ccccc2c1` [JAK3-inhibitor-V] (10 µM) yielded a morphology score in assay [1] of 0.0151. The SARS-CoV-2 infection rate in assay [2] is 102% (inactive).
As to `N[C@H](C(=O)O)c1cc(O)no1` [ibotenic-acid] (10 µM), the morphology score in assay [1] was -0.00755. In addition, in assay [2], the SARS-CoV-2 infection rate was 93% (inactive).
For `O=c1[nH]c(=O)n([C@H]2CCCO2)cc1F` (racemic) [ftorafur] (10 µM), in that order: -0.016 and 116% (inactive).
For the compound `CN1CCN(c2ccc(/C=C(\C#N)c3ccccc3Br)cc2)CC1` (10 µM), the morphology score in assay [1] was -0.13. Further, the SARS-CoV-2 infection rate in assay [2] was 116% (inactive).
Take `O=C(O)/C=C/c1ccc(Cn2ccnc2)cc1` [ozagrel] (10 µM): the morphology score in assay [1] is 0.12. Further, the SARS-CoV-2 infection rate in assay [2] was 92% (inactive).
In assay [1], `COCC(=O)O[C@]1(CCN(C)CCCc2nc3ccccc3[nH]2)CCc2cc(F)ccc2[C@@H]1C(C)C` [mibefradil] (10 µM) came in with a morphology score of 0.79. Further, in assay [2], the SARS-CoV-2 infection rate was 17.5% (active).
Turning to `c1ccc2cc(C3=NCCN3)ncc2c1` (10 µM), the morphology score in assay [1] amounted to 0.119. Also, the SARS-CoV-2 infection rate in assay [2] was 102% (inactive).
In turn, `OC[C@H]1O[C@H](O[C@]2(CCl)O[C@H](CCl)[C@@H](O)[C@@H]2O)[C@H](O)[C@@H](O)[C@H]1Cl` [sucralose] (10 µM) displayed a morphology score in assay [1] of 0.0888. In addition, in assay [2], the SARS-CoV-2 infection rate is 97% (inactive).
The corresponding values for `C[C@H](NC[C@H](O)CP(=O)(O)CC1CCCCC1)c1ccc(Cl)c(Cl)c1` (10 µM) are -0.206 and 114% (inactive).
Turning to `[O-][S+](c1ccccc1)c1ccc2nnnn2n1` (configuration not stated) (0.833333 µM), the morphology score in assay [1] worked out at 0.19. For the same compound, the SARS-CoV-2 infection rate in assay [2] was 85.5% (inactive).
Turning to `COc1cc(NS(=O)(=O)c2ccc(N)cc2)nc(OC)n1` [sulphadimethoxine] (10 µM), in assay [1], the morphology score is -0.00223. In assay [2], the SARS-CoV-2 infection rate is 103% (inactive).
For `NNc1nncc2ccccc12` [hydralazine] (10 µM), in that order: -0.0789 and 104% (inactive).
`O=C(O)c1c2ccccc2cc2ccccc12` [9-anthracenecarboxylic-acid] (10 µM): the morphology score in assay [1] was 0.252. For the same compound, the SARS-CoV-2 infection rate in assay [2] was 89.5% (inactive).
Consider `CO[C@H]1C[C@@H]2CC[C@@H](C)[C@@](O)(O2)C(=O)C(=O)N2CCCC[C@H]2C(=O)O[C@H]([C@H](C)C[C@@H]2CC[C@@H](O)[C@H](OC)C2)CC(=O)[C@H](C)/C=C(\C)[C@@H](O)[C@@H](OC)C(=O)[C@H](C)C[C@H](C)/C=C/C=C/C=C/1C` [sirolimus] (10 µM), for which the morphology score in assay [1] is -0.126. The SARS-CoV-2 infection rate in assay [2] was 104% (inactive).
Compound `COc1ccccc1Oc1c(NS(=O)(=O)c2ccc(C(C)(C)C)cc2)nc(-c2ncccn2)nc1OCCO` [bosentan] (10 µM) gave a morphology score in assay [1] of 0.0268. Also, the SARS-CoV-2 infection rate in assay [2] is 112% (inactive).
In assay [1], `CC1(C)[C@@H]2C[C@@H](O)[C@@](C)(O)[C@H]1C2` [2,3-cis/exo-pinanediol] (10 µM) gave a morphology score of 0.0892. In addition, the SARS-CoV-2 infection rate in assay [2] is 95.5% (inactive).
`CN1[C@H]2C[C@H](OC(=O)[C@H](CO)c3ccccc3)C[C@@H]1[C@@H](O)C2` [anisodamine] (10 µM): the morphology score in assay [1] was -0.00951. For the same compound, the SARS-CoV-2 infection rate in assay [2] was 116% (inactive).
For the compound `C=CCN1C[C@H](C)N([C@H](c2ccc(C(=O)N(CC)CC)cc2)c2cccc(OC)c2)C[C@H]1C` (10 µM), in assay [1], the morphology score is -0.00563. Besides, the SARS-CoV-2 infection rate in assay [2] was 106% (inactive).
Take `C[C@H]1C[C@@H]2[C@H]([C@@H](O)C[C@@]3(C)[C@H]2CC[C@]3(O)C(=O)CO)[C@@]2(C)C=CC(=O)C=C12` [methylprednisolone] (10 µM): the morphology score in assay [1] was -0.0624. Besides, the SARS-CoV-2 infection rate in assay [2] was 108% (inactive).
With `CC(=O)N1N=C(c2ccc(N)cc2)c2cc3c(cc2C[C@H]1C)OCO3` [talampanel] (10 µM), the morphology score in assay [1] was -0.0668. Further, the SARS-CoV-2 infection rate in assay [2] is 104% (inactive).
Consider `CCn1nc(C(=O)O)c(=O)c2cc3c(cc21)OCO3` [cinoxacin] (10 µM), for which, in assay [1], the morphology score was -0.0392. For the same compound, in assay [2], the SARS-CoV-2 infection rate was 104% (inactive).
Consider `CC(C)(C)NCC(O)c1cc(Br)no1` (configuration not stated) [broxaterol] (10 µM), for which the morphology score in assay [1] is -0.00593. The SARS-CoV-2 infection rate in assay [2] is 112% (inactive).
